The results in this text go back to PMC7862700, “An all-to-all approach to the identification of sequence-specific readers for epigenetic DNA modifications on cytosine”.

What all share (experiment): DAPPL (digital affinity profiling via proximity ligation, sequencing); 10 mM Tris-HCl pH 7.5, 50 mM NaCl, 1 mM DTT, 4% glycerol, room temperature, 30 min; GST-TFs on glutathione beads, 16-mer random dsDNA library, 0.1% formaldehyde crosslink after washing; high values mean tight binding
One test has as its target T1, FLI1 (Homo sapiens, UniProt Q01543 1-452).
T1 sequence: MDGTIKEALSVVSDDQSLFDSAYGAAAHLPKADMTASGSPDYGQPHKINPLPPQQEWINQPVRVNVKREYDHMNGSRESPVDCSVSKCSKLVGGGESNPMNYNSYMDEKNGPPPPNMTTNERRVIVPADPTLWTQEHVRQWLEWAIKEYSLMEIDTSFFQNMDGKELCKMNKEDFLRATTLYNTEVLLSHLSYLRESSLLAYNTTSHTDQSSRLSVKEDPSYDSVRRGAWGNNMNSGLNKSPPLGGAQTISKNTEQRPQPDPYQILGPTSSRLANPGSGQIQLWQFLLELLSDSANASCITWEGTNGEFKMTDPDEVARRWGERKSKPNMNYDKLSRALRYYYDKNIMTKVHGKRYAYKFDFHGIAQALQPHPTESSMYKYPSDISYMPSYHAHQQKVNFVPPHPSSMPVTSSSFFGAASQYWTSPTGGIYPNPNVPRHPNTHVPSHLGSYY
The following applies: protein: recombinant; tags: N-terminal GST; dsDNA, one strand shown. The method in brief:
(§1)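 Beads coated with glutathione captured GST-fused human transcription factors that had been expressed in yeast, and the factors were then given DNA barcodes and pooled with a tag-only sample. The pools were incubated with 200 nmole of a random double-stranded 16-mer DNA library in Tris/NaCl/DTT/glycerol buffer for 30 min at room temperature, washed, crosslinked with 0.1% formaldehyde and proximity-ligated with BsaI/T4 ligase at 37 °C for 1 h. PCR amplification and Illumina NextSeq500 sequencing came last. Binding signal is each hexamer's read frequency for a factor divided by its frequency for the tag-only sample.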

Another test deals with T2, ELK1 (Homo sapiens, UniProt P19419 1-428).
T2 sequence: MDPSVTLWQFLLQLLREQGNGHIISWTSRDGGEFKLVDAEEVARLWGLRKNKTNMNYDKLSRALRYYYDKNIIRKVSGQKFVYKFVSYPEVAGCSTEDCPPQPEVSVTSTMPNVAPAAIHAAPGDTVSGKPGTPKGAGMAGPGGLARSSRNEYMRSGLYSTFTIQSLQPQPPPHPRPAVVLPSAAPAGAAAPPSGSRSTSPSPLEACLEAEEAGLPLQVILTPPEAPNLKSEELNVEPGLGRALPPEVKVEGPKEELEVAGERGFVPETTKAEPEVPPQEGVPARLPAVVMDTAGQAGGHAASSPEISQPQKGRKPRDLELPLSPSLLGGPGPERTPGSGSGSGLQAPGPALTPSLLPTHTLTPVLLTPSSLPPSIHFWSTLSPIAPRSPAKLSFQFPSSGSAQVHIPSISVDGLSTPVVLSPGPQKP
The note with it: protein: recombinant; tags: N-terminal GST; dsDNA, one strand shown. The gist of the method: as §1

A further test concerns the target T3, GABPA (Homo sapiens, UniProt Q06546 1-454).
T3 sequence: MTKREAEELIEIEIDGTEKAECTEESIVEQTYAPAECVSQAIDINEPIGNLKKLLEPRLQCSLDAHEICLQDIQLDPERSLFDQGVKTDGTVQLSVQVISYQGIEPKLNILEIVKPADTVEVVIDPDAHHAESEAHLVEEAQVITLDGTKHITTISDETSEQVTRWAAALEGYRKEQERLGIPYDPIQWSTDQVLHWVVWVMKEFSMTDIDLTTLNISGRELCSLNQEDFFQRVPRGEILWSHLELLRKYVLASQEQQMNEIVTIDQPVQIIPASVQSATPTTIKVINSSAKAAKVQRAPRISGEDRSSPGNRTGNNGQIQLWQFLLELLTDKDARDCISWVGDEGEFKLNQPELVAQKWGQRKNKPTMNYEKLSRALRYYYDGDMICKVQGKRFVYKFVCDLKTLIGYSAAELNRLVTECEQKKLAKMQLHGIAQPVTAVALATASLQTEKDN
The following applies: protein: recombinant; tags: N-terminal GST; dsDNA, one strand shown. The method in brief:
as §1

Another test deals with T4, ERG (Homo sapiens, UniProt P11308 1-479).
T4 sequence: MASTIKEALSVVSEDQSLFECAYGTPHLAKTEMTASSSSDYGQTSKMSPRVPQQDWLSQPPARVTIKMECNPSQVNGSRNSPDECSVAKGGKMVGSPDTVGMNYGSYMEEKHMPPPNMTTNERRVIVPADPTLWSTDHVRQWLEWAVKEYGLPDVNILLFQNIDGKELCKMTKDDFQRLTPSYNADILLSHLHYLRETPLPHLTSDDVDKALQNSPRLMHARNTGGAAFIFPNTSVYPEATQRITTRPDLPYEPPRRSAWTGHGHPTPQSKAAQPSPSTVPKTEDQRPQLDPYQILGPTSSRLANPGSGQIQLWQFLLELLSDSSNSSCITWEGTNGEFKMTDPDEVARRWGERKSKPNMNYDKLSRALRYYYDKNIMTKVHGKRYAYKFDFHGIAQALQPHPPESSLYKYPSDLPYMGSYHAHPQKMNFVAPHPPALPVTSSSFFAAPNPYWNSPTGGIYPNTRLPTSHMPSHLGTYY
The following applies: protein: recombinant; tags: N-terminal GST; dsDNA, one strand shown. The method in brief:
as §1

The target in another test is ELF1 (Homo sapiens, UniProt P32519 1-619). The note with it: protein: recombinant; tags: N-terminal GST; dsDNA, one strand shown. The method in brief:
as §1

The target of a further test is T5, EHF (Homo sapiens, UniProt Q9NZC4 1-300).
T5 sequence: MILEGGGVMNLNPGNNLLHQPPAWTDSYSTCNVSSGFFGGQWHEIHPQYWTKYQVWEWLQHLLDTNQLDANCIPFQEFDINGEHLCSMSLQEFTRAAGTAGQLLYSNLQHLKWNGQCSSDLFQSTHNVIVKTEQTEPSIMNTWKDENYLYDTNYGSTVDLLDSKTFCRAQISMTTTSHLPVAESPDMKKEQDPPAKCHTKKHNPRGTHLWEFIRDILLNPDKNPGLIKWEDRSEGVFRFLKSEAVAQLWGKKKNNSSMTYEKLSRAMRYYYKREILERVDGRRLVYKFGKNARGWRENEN
The following applies: protein: recombinant; tags: N-terminal GST; dsDNA, one strand shown. The gist of the method:
as §1

The next test deals with SPI1 (Homo sapiens, UniProt P17947 1-270). The following applies: protein: recombinant; tags: N-terminal GST; dsDNA, one strand shown. The method in brief:
as §1

The next test addresses SPIB (Homo sapiens, UniProt Q01892 1-262). The note with it: protein: recombinant; tags: N-terminal GST; dsDNA, one strand shown. The method in brief:
as §1

Another test deals with T6, ELK3 (Homo sapiens, UniProt P41970 1-407).
T6 sequence: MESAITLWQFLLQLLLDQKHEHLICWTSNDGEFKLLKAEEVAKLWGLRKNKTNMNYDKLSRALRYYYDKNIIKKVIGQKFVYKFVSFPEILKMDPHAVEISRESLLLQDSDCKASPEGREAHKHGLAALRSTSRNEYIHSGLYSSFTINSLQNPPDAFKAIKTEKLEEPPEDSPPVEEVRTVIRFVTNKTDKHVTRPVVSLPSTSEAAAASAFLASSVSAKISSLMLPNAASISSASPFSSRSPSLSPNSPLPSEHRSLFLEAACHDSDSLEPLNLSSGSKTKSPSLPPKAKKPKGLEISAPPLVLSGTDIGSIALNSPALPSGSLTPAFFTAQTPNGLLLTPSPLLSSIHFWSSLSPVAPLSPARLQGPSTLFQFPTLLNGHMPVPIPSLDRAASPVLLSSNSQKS
The note with it: protein: recombinant; tags: N-terminal GST; dsDNA, one strand shown. The gist of the method: as §1

The next test has as its target T7, FEV (Homo sapiens, UniProt Q99581 1-238).
T7 sequence: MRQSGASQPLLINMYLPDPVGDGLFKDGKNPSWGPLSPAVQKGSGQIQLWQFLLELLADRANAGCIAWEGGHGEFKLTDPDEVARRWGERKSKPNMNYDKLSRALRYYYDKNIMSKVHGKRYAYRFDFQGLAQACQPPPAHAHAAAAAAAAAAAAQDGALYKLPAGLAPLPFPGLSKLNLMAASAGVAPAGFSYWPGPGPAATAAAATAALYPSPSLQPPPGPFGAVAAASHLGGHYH
The following applies: protein: recombinant; tags: N-terminal GST; dsDNA, one strand shown. The gist of the method: as §1

For a further test, the target named is ETV5 (Homo sapiens, UniProt P41161 1-510). The note with it: protein: recombinant; tags: N-terminal GST; dsDNA, one strand shown. The gist of the method:
as §1

A further test concerns the target HSF1 (Homo sapiens, UniProt Q00613 1-529). The note with it: protein: recombinant; tags: N-terminal GST; chain copies: 3; dsDNA, one strand shown. The gist of the method: as §1
The next test addresses ELF4 (Homo sapiens, UniProt Q99607 1-663). The following applies: protein: recombinant; tags: N-terminal GST; dsDNA, one strand shown. The method in brief: as §1
The target of the next test is T8, ELK4 (Homo sapiens, UniProt P28324-2 1-405).
T8 sequence: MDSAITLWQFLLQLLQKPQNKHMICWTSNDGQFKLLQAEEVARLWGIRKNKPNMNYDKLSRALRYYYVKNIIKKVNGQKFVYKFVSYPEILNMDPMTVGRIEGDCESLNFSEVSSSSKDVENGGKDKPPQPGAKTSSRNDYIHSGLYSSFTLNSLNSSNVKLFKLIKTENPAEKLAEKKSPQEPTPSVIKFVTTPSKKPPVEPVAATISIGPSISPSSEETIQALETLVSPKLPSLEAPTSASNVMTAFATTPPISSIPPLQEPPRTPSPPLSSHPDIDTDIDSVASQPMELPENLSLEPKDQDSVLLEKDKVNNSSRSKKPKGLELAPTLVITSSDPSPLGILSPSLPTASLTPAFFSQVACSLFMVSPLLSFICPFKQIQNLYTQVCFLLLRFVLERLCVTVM
The following applies: protein: recombinant; tags: N-terminal GST; dsDNA, one strand shown. The method in brief: as §1

The target of another test is T9, ETV2 (Homo sapiens, UniProt O00321 1-342).
T9 sequence: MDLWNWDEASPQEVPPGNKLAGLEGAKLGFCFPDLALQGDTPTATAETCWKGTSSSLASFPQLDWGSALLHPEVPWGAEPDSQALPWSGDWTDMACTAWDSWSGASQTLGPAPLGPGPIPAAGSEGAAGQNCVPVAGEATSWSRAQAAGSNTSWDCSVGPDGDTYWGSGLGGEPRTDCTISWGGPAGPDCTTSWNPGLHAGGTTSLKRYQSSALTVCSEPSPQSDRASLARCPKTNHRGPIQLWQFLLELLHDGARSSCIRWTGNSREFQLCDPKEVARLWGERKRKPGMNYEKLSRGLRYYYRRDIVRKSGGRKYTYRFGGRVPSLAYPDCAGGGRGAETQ
The note with it: protein: recombinant; tags: N-terminal GST; dsDNA, one strand shown. The gist of the method:
as §1

Another test addresses T10, ELF3 (Homo sapiens, UniProt P78545 1-371).
T10 sequence: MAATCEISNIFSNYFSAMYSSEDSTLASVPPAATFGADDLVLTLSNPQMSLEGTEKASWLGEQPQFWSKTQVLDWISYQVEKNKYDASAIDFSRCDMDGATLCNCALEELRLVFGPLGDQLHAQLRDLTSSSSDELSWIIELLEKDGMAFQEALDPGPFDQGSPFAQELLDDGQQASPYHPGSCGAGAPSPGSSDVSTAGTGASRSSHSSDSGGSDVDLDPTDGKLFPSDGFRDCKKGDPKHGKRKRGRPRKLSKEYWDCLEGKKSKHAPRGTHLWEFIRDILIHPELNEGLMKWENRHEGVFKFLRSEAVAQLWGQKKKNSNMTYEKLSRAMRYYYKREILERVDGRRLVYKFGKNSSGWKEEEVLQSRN
The following applies: protein: recombinant; tags: N-terminal GST; dsDNA, one strand shown. The method in brief:
as §1

For a further test, the target named is CRX (Homo sapiens, UniProt O43186 1-299). The note with it: protein: recombinant; tags: N-terminal GST; dsDNA, one strand shown. The gist of the method:
as §1

The target of another test is ETV1 (Homo sapiens, UniProt P50549 1-477). The following applies: protein: recombinant; tags: N-terminal GST; dsDNA, one strand shown. The gist of the method: as §1
Sequence of ETV1 (P50549 whole entry): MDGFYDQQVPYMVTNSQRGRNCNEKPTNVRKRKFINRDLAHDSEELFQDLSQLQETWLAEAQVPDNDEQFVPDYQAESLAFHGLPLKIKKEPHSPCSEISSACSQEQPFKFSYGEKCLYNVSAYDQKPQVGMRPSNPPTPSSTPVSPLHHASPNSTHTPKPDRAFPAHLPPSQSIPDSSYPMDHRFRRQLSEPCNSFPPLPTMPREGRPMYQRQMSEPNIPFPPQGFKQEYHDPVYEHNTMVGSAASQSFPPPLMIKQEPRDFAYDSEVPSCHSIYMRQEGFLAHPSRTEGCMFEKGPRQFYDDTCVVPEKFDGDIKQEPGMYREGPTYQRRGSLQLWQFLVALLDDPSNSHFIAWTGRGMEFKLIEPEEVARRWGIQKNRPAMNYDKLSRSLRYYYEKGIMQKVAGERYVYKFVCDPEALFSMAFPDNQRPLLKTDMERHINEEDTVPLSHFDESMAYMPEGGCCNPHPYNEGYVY

Sequence of ELF4 (Q99607 whole entry): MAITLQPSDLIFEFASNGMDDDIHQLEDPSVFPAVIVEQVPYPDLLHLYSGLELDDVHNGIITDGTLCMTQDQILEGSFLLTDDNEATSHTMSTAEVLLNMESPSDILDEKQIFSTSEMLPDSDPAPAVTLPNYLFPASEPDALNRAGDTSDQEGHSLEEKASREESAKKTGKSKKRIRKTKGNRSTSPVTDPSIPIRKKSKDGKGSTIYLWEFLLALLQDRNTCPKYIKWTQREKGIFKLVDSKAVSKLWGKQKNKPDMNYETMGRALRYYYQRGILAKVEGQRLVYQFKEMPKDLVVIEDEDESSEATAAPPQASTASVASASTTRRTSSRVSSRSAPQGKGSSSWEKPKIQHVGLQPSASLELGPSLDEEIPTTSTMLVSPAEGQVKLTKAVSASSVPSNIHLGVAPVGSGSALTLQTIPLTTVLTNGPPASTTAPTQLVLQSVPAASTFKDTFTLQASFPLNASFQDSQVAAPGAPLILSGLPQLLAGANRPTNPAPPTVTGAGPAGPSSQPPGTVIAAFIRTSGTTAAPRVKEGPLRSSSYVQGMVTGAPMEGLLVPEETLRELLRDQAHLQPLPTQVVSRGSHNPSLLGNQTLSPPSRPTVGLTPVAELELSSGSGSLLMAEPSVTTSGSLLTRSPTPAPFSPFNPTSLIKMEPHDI
Sequence of ETV5 (P41161 whole entry): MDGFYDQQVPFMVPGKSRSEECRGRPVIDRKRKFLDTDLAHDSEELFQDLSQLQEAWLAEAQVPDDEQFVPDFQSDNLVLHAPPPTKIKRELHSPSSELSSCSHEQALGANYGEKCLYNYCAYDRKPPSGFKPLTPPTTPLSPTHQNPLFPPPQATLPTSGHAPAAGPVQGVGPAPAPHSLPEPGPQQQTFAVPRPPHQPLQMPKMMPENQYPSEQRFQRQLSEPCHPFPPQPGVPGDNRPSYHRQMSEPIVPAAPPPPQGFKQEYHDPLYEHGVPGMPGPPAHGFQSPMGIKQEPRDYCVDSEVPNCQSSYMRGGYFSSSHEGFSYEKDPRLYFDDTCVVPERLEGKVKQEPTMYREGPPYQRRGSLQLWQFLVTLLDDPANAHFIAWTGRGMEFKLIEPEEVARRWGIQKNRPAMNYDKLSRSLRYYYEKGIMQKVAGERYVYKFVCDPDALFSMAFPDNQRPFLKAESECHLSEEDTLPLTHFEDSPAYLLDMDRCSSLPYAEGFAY
Sequence of HSF1 (Q00613 whole entry): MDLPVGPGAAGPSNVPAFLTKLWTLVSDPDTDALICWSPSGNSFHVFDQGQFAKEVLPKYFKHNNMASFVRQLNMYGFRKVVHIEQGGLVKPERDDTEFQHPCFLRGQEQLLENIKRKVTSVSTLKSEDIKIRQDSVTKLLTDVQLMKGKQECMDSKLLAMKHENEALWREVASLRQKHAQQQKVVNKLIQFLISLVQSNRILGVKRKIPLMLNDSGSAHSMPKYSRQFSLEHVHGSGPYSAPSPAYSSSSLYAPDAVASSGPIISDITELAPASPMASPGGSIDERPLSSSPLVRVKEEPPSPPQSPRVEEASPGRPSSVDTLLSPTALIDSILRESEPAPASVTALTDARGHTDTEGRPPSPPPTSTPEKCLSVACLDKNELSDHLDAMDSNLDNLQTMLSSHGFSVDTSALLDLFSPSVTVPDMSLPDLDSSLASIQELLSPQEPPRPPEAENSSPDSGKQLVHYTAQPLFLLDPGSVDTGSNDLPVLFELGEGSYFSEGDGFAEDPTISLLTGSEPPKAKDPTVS
Sequence of CRX (O43186 whole entry): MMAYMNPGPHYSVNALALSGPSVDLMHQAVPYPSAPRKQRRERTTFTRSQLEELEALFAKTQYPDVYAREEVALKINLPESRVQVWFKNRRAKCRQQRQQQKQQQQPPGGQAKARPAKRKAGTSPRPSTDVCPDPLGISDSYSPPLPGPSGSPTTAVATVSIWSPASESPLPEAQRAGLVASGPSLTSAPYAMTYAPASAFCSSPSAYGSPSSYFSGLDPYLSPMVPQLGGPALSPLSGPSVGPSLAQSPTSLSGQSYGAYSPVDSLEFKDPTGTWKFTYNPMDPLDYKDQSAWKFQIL
Sequence of ELF1 (P32519 whole entry): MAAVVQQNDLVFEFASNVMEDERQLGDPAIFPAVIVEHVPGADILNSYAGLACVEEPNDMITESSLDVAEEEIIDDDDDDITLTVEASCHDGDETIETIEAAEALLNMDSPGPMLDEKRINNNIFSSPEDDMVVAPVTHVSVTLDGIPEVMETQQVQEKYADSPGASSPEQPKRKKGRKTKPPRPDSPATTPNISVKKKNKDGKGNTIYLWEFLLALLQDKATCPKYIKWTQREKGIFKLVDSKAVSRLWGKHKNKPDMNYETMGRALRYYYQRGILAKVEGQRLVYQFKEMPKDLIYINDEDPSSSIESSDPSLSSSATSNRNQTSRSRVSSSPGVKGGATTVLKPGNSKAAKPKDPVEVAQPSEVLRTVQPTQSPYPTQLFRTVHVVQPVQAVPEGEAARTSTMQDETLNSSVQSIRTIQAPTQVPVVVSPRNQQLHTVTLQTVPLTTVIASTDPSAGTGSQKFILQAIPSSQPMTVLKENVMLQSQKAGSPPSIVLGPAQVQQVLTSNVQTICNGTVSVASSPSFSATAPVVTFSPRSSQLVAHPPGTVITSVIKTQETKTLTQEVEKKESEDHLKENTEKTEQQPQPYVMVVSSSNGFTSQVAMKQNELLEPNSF
Sequence of SPIB (Q01892 whole entry): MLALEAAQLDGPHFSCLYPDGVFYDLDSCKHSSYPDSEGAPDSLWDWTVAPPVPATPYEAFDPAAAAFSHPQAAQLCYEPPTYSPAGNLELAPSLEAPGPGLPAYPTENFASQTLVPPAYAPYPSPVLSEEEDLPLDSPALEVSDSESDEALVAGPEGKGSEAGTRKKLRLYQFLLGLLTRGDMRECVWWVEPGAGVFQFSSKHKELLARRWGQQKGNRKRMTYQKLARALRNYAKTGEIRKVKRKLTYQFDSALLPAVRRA

Turning to ACAAAA, the binding signal in the test with FLI1 was 1.14 fold enrichment (6-mer frequency, TF over GST control); in the test with ELK1, 1.11 fold enrichment (6-mer frequency, TF over GST control); with GABPA it was 1.15 fold enrichment (6-mer frequency, TF over GST control); with ERG, 1.18 fold enrichment (6-mer frequency, TF over GST control); with ELF1, 1.16 fold enrichment (6-mer frequency, TF over GST control); with EHF, 1.21 fold enrichment (6-mer frequency, TF over GST control). In addition, the binding signal with SPI1 was 1.22 fold enrichment (6-mer frequency, TF over GST control); with SPIB it was 1.14 fold enrichment (6-mer frequency, TF over GST control); with ELK3 it was 1.16 fold enrichment (6-mer frequency, TF over GST control); with FEV it was 1.19 fold enrichment (6-mer frequency, TF over GST control); in the test with ETV5, 1.17 fold enrichment (6-mer frequency, TF over GST control); in the test with HSF1, 1.09 fold enrichment (6-mer frequency, TF over GST control). Besides, the binding signal was 1.16 fold enrichment (6-mer frequency, TF over GST control) with ELF4; 1.15 fold enrichment (6-mer frequency, TF over GST control) with ELK4; 1.11 fold enrichment (6-mer frequency, TF over GST control) in the test with ETV2; 1.04 fold enrichment (6-mer frequency, TF over GST control) with ELF3; 1.05 fold enrichment (6-mer frequency, TF over GST control) with CRX; 1.13 fold enrichment (6-mer frequency, TF over GST control) with ETV1.
